Laboratory results from PubChem BioAssay (NCATS).
Where “and” joins values, the source holds several entries; their conditions need not be identical. Identical values can stand only once. Results filed as inconclusive are left out. Calls of active or inactive are those of the source. Unless noted, the call rests on the fitted dose curve; in most records, active means well fitted curve in the direction sought with a large enough effect; inconclusive means small, poorly fitted or top-dose-only effect, or another doubt; inactive means no such curve, though single readings can be large; an effect the other way counts as inactive or inconclusive. Peptide text beside a SMILES is read from it.

Columns and labels:
[1] = molecular target: Alpha-galactosidase A (Homo sapiens) (UniProt P06280); experiment: Counterscreen for Glucocerebrosidase Inhibitors: qHTS Assay for Human alpha-Galactosidase at pH 4.5 (AID 992); further: 0% is about no effect
Chain of Alpha-galactosidase A (Homo sapiens) (P06280 whole entry, looked up): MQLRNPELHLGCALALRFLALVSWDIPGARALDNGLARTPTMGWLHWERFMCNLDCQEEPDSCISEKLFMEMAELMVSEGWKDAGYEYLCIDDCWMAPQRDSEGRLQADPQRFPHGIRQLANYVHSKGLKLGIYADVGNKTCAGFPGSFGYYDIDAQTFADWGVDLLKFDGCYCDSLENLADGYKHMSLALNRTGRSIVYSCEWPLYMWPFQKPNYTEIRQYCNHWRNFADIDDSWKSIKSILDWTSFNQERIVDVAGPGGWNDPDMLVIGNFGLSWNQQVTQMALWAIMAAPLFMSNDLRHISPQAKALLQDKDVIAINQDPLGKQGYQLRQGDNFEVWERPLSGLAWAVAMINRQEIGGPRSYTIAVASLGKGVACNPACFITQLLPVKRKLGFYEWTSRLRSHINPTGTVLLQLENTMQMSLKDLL
Outline: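 Quantitative HTS: compounds tested from 0.7 nM up to 77 uM against 2 nM enzyme with 80 uM 4-MU alpha-D-galactopyranoside. The 20 min room-temperature reaction is stopped with 1M NaOH/1M glycine, pH 10.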

[2] = molecular target: alpha-glucosidase (Oryza sativa, rice) (UniProt Q653V4); experiment: Counterscreen for Glucocerebrosidase Inhibitors: qHTS Assay for Rice alpha-Glucosidase at pH 5.0 (AID 997);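 further: 0% = full activity with enzyme and -100% = basal without enzyme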
Outline: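 Rice alpha-glucosidase (4 nM final) with 400 uM 4-methylumbelliferyl-alpha-D-glucopyranoside in citrate buffer pH 5.0, 20 min at room temperature, stopped at pH 10; fluorescence 365/440 nm, compounds 0.7 nM–77 uM, AC50 from Hill fits.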

[3] = molecular target: DNA repair nuclease/redox regulator APEX1 (Homo sapiens) (UniProt P27695); experiment: qHTS Validation Assay for Inhibitors of the Human Apurinic/apyrimidinic Endonuclease 1 (APE1) (AID 1705; further: potency means the concentration at half of the fitted maximal effect;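 on activity change, negative = inhibition: TAMRA fluorescence gain over two minutes as APE1 cuts a quenched THF abasic duplex; on the % scale 0 is the no-effect control and ±100 the full control effect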)
Chain of DNA repair nuclease/redox regulator APEX1 (Homo sapiens) (P27695 whole entry, looked up): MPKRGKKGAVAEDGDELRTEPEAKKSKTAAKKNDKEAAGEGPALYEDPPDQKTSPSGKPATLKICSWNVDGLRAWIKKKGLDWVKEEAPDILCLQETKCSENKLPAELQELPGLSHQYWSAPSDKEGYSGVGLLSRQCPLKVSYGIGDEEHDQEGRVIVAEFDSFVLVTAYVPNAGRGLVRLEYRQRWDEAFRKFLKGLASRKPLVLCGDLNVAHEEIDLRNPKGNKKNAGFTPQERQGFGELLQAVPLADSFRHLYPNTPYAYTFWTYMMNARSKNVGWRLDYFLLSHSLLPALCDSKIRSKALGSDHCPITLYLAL
Outline: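 Activity read as rising fluorescence (598 nm emission, 525 nm excitation) from incision of a TAMRA/BHQ-2 duplex carrying a THF abasic site (50 nM). Compound and enzyme sat 15 min at RT before substrate start; signal change between first and third 60-s reads.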

[4] = qHTS for differential inhibitors of proliferation of Plasmodium falciparum line GB4 (AID 1816); conditions: Potency: Plasmodium falciparum GB4 proliferation inhibition;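 further: parasite growth measured after 72 h incubation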; further: potency means the concentration at half of the fitted maximal effect;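 on activity change, negative = inhibition: 0% = vehicle DMSO and -100% = reference inhibitor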
[5] = qHTS for differential inhibitors of proliferation of Plasmodium falciparum line 3D7 (AID 1876); further: potency means the concentration at half of the fitted maximal effect
[6] = qHTS for differential inhibitors of proliferation of Plasmodium falciparum line D10 (AID 1877);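 further: parasites grown with compound for 72 h before DNA staining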; further: potency means the concentration at half of the fitted maximal effect;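 on activity change, negative = inhibition: plate controls were vehicle wells for no effect and reference inhibitor wells for full effect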
[7] = qHTS for differential inhibitors of proliferation of Plasmodium falciparum line Dd2 (AID 1882); conditions: Potency: Plasmodium falciparum Dd2 proliferation inhibition; further: nearly all actives have a fitted effect of over 65% in size; further: potency means the concentration at half of the fitted maximal effect;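 on activity change, negative = inhibition: plate controls were DMSO vehicle for no effect and 0.29 µM artemisinin for full effect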
Outline: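 Dd2-infected erythrocytes (0.3% parasitemia, 2.5% hematocrit final) incubated with compound 72 h at 37 C, 5% CO2; lysed with saponin/Triton buffer containing SYBR Green I, incubated overnight in the dark, then read by fluorescence (485/535 nm). Normalized to 0.29 uM artemisinin and DMSO.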

[8] = qHTS for differential inhibitors of proliferation of Plasmodium falciparum line W2 (AID 1883); conditions: Potency: Plasmodium falciparum W2 proliferation inhibition;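 further: parasites grown with compound for 72 h before lysis and staining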; further: potency means the concentration at half of the fitted maximal effect;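 on activity change, negative = inhibition: 0% = vehicle wells and -100% = control inhibitor wells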
[9] = qHTS for differential inhibitors of proliferation of Plasmodium falciparum line HB3 (AID 1886); conditions: Potency: Plasmodium falciparum HB3 proliferation inhibition;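 further: parasites grown with compound for 72 h before SYBR Green readout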; further: potency means the concentration at half of the fitted maximal effect;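 on activity change, negative = inhibition: plate controls were vehicle for no effect and reference inhibitor for full effect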
[10] = Cell Viability - LYMP2-020 (AID 986); further: nearly all actives have a fitted effect of over 55% in size; further: potency means the concentration at half of the fitted maximal effect
Outline: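 Human lymphoblastoid LYMP2-020 cells (2500/well) preincubated 5 h at 37 C, then treated 24 h at 37 C. Viability measured as intracellular ATP by CellTiter-Glo luminescence after 30 min at room temperature; AC50 from Hill fits.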

[11] = Cell Viability - LYMP2-026 (AID 989); further: nearly all actives have a fitted effect of over 50% in size; further: potency means the concentration at half of the fitted maximal effect
Outline: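 Human lymphoblastoid LYMP2-026 cells, 2500/well, exposed to compound 24 h at 37 C in complete medium. Viability as intracellular ATP by CellTiter-Glo luminescence; AC50 from Hill fits of qHTS concentration-response.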

[12] = qHTS Assay for Lipid Storage Modulators (AID 1519; calls by dose curve; on activity change, negative = inhibition: on the % scale 0 is the no-effect control and ±100 the full control effect); conditions: Drosophila S3 cells, BODIPY lipid droplet/cell ratio, laser cytometry, cells loaded with oleic acid
Outline: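 Cells seeded at 5,000 per well were treated with compounds over a concentration series and loaded with oleic acid (400 uM, as added). Lipid droplet fluorescence (488 nm excitation, 500-530 nm channel) was read by laser-scanning cytometry and normalized to 20 uM Triacsin C.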

[13] = Cell Viability - LYMP2-024 (AID 988); further: nearly all actives have a fitted effect of over 60% in size; further: potency means the concentration at half of the fitted maximal effect
Outline: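 Human lymphoblastoid LYMP2-024 cells (2500/well) rested 5 hr, then treated with compound for 24 hr at 37 C in complete medium. Viability was measured as intracellular ATP by CellTiter-Glo luminescence. AC50 values came from Hill-equation fits.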

[14] = Cell Viability - LYMP1-002 - Assay at 40 hr (AID 994); further: nearly all actives have a fitted effect of over 60% in size; further: potency means the concentration at half of the fitted maximal effect
Outline: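 LYMP1-002 human lymphoblastoid cells (2500/well, complete medium) were treated with compounds for 40 hr at 37 C. Intracellular ATP was measured by CellTiter-Glo luminescence, and AC50 values came from Hill-equation fits of concentration-response data; tetraoctylammonium bromide was the positive control.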

[15] = molecular target: Endonuclease 4 (Escherichia coli (strain K12)) (UniProt P0A6C1); experiment: Counterscreen for APE1 Inhibitors: qHTS Validation Assay for Inhibitors of Endonuclease IV (AID 1708); further: on the % scale 0 is the no-effect control and ±100 the full control effect
Outline: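 E. coli EndoIV at 2 nM final, preincubated 15 min at room temperature with compound, then 50 nM TAMRA/BHQ-2 THF abasic-site duplex added. Buffer: 50 mM Tris-HCl pH 7.5, 50 mM NaCl, 2 mM MgCl2, 1 mM DTT, 0.01% Tween-20. Kinetic fluorescence increase, third minus first read.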

[16] = qHTS for differential inhibitors of proliferation of Plasmodium falciparum line 7G8 (AID 1815);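 further: parasite growth measured after three days of incubation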; further: potency means the concentration at half of the fitted maximal effect;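 on activity change, negative = inhibition: plate controls were vehicle wells for no effect and reference inhibitor wells for full effect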
[17] = molecular target: Ferritin light chain (Equus caballus) (UniProt P02791); experiment: qHTS Validation Assay for Identification of Novel General Anesthetics (AID 2323); further: on the % scale 0 is the no-effect control and ±100 the full control effect
Chain of Ferritin light chain (Equus caballus) (P02791 2-175 limits assumed): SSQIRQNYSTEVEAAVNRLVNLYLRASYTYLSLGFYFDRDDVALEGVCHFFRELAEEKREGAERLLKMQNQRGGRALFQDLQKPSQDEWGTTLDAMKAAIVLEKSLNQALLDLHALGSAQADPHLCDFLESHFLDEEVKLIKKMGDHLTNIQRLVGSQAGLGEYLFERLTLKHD
Outline: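 Competitive displacement of the profluorescent anesthetic 1-AMA (50% saturated, PBS) from 10 uM apoferritin, 10 min, room temperature. Activity is normalized 380/535 nm fluorescence; concentration-response fitted with a four-parameter Hill equation.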

[18] = qHTS Assay for Identification of Small Molecule Inducers of Hypoxia Response (AID 2120; active means well fitted curve in the direction sought with a large enough effect in the signal ratio, with a control signal flat, not every such curve was filed as active; the % refers to the signal ratio; further: 0% is about no effect)
Outline: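 HRE-bla ME-180 cells in Opti-MEM with 0.5% dialyzed FBS, pre-plated 4-5 h, then compound titration for 17 h at 37 degrees Celsius. CCF4 loaded 2.5 h at room temperature; 460/530 nm ratio gave %Activity and AC50 for induction.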

[19] = measured here: cell count channel max response
[20] = measured here: lipid channel max response

SMILES: O=Nc1c(-c2c(O)[nH]c3cc(Br)ccc23)[nH]c2ccccc12
- outcome [1]: inactive
- outcome [2]: inactive
- Potency [3]: inactive
- Potency [4]: 2.24 µM (active)
- Potency [5]: 2 µM (active)
- Potency [6]: 3.98 µM (active)
- Potency [7]: 7.94 µM (active)
- Potency [8]: 2.24 µM (active)
- Potency [9]: 2.24 µM (active)

SMILES: CCc1nc(N)nc(N)c1-c1ccc(Cl)cc1
- Potency [10]: inactive
- Potency [11]: inactive
- activity change, negative = inhibition ([12]; at 25.7 µM (top of the series)): -2.49% (inactive)
- activity change, negative = inhibition ([12]; at 57.5 µM (top of the series)): 9.2% (inactive)
- max response [12, 19]: -6.7% and 7.93%
- max response [12, 20]: -10.2% and 22.1%

SMILES: CN(C)c1ccc2nc3ccc(=[N+](C)C)cc-3sc2c1
- Potency [10]: 7.94 µM (active)
- Potency [13]: 6.31 µM (active)
- Potency [11]: 7.94 µM (active)
- Potency [14]: 7.94 µM (active)

SMILES: CCCc1cc(=O)[nH]c(=S)[nH]1
- Potency [10]: inactive
- Potency [13]: inactive
- Potency [11]: inactive
- Potency [14]: inactive
- activity change, negative = inhibition ([12]; at 25.7 µM (top of the series)): 0.162% (inactive)
- activity change, negative = inhibition ([12]; at 57.5 µM (top of the series)): 8.07% (inactive)
- max response [12, 19]: 4.47% and 16.1%
- max response [12, 20]: 5.94% and 25.3%

SMILES: NC(=NCc1ccccc1)NC(=O)c1nc(Cl)c(N)nc1N
- outcome [1]: inactive
- outcome [2]: inactive
- activity change, negative = inhibition ([12]; at 25.7 µM (top of the series)): 0.817% (inactive)
- activity change, negative = inhibition ([12]; at 57.5 µM (top of the series)): 2.33% (inactive)
- max response [12, 19]: -4.7% and 21.8%
- max response [12, 20]: -4.9% and 26.9%
- Potency [3]: inactive
- outcome [15]: inactive
- Potency [16]: 2 µM (active)
- Potency [4]: 3.16 µM (active)
- Potency [5]: 0.562 µM (active)
- Potency [6]: 0.891 µM (active)
- Potency [8]: 5.01 µM (active)
- Potency [9]: 1 µM (active)
- Potency [17]: inactive

SMILES: Cc1ccc(S(=O)(=O)NC(=O)NN2CC3CCCC3C2)cc1 (stereo not given)
- activity change, negative = inhibition ([12]; at 57.5 µM (top of the series)): 1.76% (inactive) and 2.62% (inactive)
- max response [12, 19]: 7.98% and 20.6%
- max response [12, 20]: 13.4% and 23.5%

SMILES: COC(=O)[C@H](Cc1ccccc1)NC(=O)[C@@H](N)CC(=O)O (H-Asp-Phe-OMe)
- Potency [10]: inactive
- Potency [13]: inactive
- Potency [11]: inactive
- Potency [14]: inactive
- outcome [18]: inactive

SMILES: CC(C)c1ccc2c(c1)c(SC(C)(C)C)c(CC(C)(C)C(=O)O)n2Cc1ccc(Cl)cc1
- outcome [1]: inactive
- outcome [2]: inactive
- Potency [3]: 39.8 µM (active)
- Potency [16]: 5.01 µM (active)
- Potency [4]: 5.01 µM (active)
- Potency [5]: 6.31 µM (active)
- Potency [6]: 12.6 µM (active)
- Potency [7]: 12.6 µM (active)
- Potency [8]: 3.16 µM (active)
- Potency [9]: 11.2 µM (active)

SMILES: Cc1ccc(C)c(OCCCC(C)(C)C(=O)O)c1
- Potency [10]: inactive
- Potency [13]: inactive
- Potency [11]: inactive
- Potency [14]: inactive
- activity change, negative = inhibition ([12]; at 25.7 µM (top of the series)): 0.467% (inactive)
- max response [12, 19]: 10.3%
- max response [12, 20]: 8.2%

SMILES: O=c1c(O)c(-c2ccc(O)cc2O)oc2cc(O)cc(O)c12
- outcome [1]: inactive
- outcome [2]: inactive
- activity change, negative = inhibition ([12]; at 57.5 µM (top of the series)): 13.5% (inactive)
- max response [12, 19]: 2.76%
- max response [12, 20]: 19%
- Potency [3]: 5.01 µM (active)
- Potency [16]: inactive
- Potency [4]: inactive
- Potency [5]: inactive
- Potency [6]: inactive
- Potency [7]: inactive
- Potency [8]: inactive
- Potency [9]: inactive
- Potency [17]: inactive

SMILES: O=C1NC(=O)C(c2ccccc2[N+](=O)[O-])=C1Nc1ccc(O)c(Cl)c1
- outcome [1]: inactive
- outcome [2]: inactive
- activity change, negative = inhibition ([12]; at 57.5 µM (top of the series)): -0.486% (inactive)
- max response [12, 19]: -38.3%
- max response [12, 20]: -39.8%
- Potency [3]: inactive
- outcome [15]: inactive
- Potency [6]: inactive
- Potency [7]: inactive
- Potency [8]: 17.8 µM (active)
- Potency [17]: inactive

SMILES: c1ccc2[nH]c(-c3cscn3)nc2c1
- Potency [10]: inactive
- Potency [13]: inactive
- Potency [11]: inactive
- Potency [14]: inactive
- activity change, negative = inhibition ([12]; at 25.7 µM (top of the series)): 0.183% (inactive)
- max response [12, 19]: -11.6%
- max response [12, 20]: -10.4%
- outcome [18]: inactive

SMILES: CCN(CC)C(=S)SSC(=S)N(CC)CC
- outcome [1]: inactive
- outcome [2]: inactive
- activity change, negative = inhibition ([12]; at 25.7 µM (top of the series)): -3.33% (inactive)
- max response [12, 19]: -15.7%
- max response [12, 20]: -17%
- Potency [3]: inactive
- outcome [15]: inactive
- Potency [4]: 5.01 µM (active)
- Potency [5]: 2.82 µM (active)

SMILES: CC1Cc2ccccc2N1NC(=O)c1ccc(Cl)c(S(N)(=O)=O)c1 (stereo not given)
- activity change, negative = inhibition ([12]; at 57.5 µM (top of the series)): 7.15% (inactive)
- max response [12, 19]: 9.62%
- max response [12, 20]: 23.5%

SMILES: O=c1ccc2ccc(O)c(O)c2o1
- outcome [1]: inactive
- outcome [2]: inactive
- Potency [3]: 17.8 µM (active)
- outcome [15]: inactive
- Potency [16]: 10 µM (active)
- Potency [4]: 15.8 µM (active)
- Potency [8]: 15.8 µM (active)
- Potency [9]: 12.6 µM (active)
- Potency [17]: inactive

SMILES: O=c1cc(N2CCOCC2)oc2c(-c3ccccc3)cccc12
- outcome [1]: inactive
- outcome [2]: inactive
- Potency [3]: inactive
- outcome [15]: inactive
- Potency [5]: inactive
- Potency [6]: inactive
- Potency [7]: inactive
- Potency [9]: inactive
- Potency [17]: inactive
